Records with an inconclusive call do not appear. The source made the active and inactive calls. Calls follow the shape of the dose curve; as a rule, active = well fitted cell-killing curve with a large enough effect (not every such curve was filed as active); inconclusive = small, poorly fitted or top-dose-only effect, or another doubt; inactive = no such curve, though single readings can be large or run the other way.

Our source for the Potency values is PubChem BioAssay AID602288 (National Center for Advancing Translational Sciences (NCATS), 2012).

The nature of this test: qHTS Assay for Agonists of the Relaxin Receptor RXFP1: Cytotoxicity SAR. As to conditions: HEK293-RXFP1 viability, ATPLite luminescence, 72 h; series mostly up to 78.1 µM. An excerpt: The relaxin hormone is involved in the variety of biological functions in normal tissues and diseases. The role of relaxin is well-established in female reproduction and parturition, mammary gland and endometrial development, maintenance of myometrial quiescence during pregnancy. Relaxin signaling through its G protein-coupled receptor (GPCR) RXFP1 results in ECM remodeling through regulation of collagen deposition, cell invasiveness, proliferation and overall tissue homeostasis. […] Recombinant human relaxin (rhRlx) is currently being tested in clinical trials as a protective agent in congestive heart failure, in treating severe preeclampsia, and as an anti-fibrotic agent in systemic sclerosis. In the primary screen, upon relaxin binding RXFP1 activation leads to the activation of adenylate cyclase (AC) via Gs. cAMP will activate PKA, which phosphorylates many signaling proteins. Thus, detection of cAMP increase is an easy and reliable indication of relaxin receptor activation. To screen for agonists of the relaxin receptor, a HEK293T cell line stably transfected with RXFP1 was used. RXFP1 activation was assayed by changes in cAMP levels as detected with a time-resolved fluorescence energy transfer (TR-FRET) cAMP detection kit. We conducted this followup assay to measure the effect of the lead candidates on cell health by measuring ATP levels (ATPLite). NIH Chemical Genomics Center [NCGC] NIH Molecular Libraries Probe Production Centers Network [MLPCN] MLPCN Grant: R03 MH085705-01A1 Assay Submitter (PI): Alexander Agoulnik
In this assay, the luciferase enzyme catalyzes the conversion of the added substrate D-luciferin to oxyluciferin and light with ATP. Thus, the emitted light is proportional to the ATP concentration. To evaluate the cytotoxic properties of the compounds, HEK293-RXFP1 cells were incubated with compounds for 72 h in growth media (DMEM 10% FBS, 1x Pen/Strep, 0.5 mg/mL G418) in 384-well format. After compound incubation, the levels of ATP in each well were measured with the addition of the ATPLite assay reagent.
(qHTS replaces the single test concentration by a dilution series.)
In the case of `CSc1cccc(NC(=O)c2ccccc2NC(=O)C2CCCCC2)c1`, the Potency result is “inactive”.
`O=C(Cc1ccccc1)Nc1ccccc1C(=O)Nc1cccc(C(F)(F)F)c1`: the Potency is 47.1 µM (active).
With `CN(C)CCOc1ccccc1C(=O)Nc1ccccc1C(=O)Nc1cccc(C(F)(F)F)c1` the entry was “inactive”.
With `O=C(Nc1cccc(S(=O)(=O)C(F)(F)F)c1)c1ccccc1NC(=O)C1CCCCC1` the figure was 14.9 µM (active); with `O=C(NCc1cccc(C(F)(F)F)c1)c1ccccc1NC(=O)C1CCCCC1`, 11.8 µM (active); with `O=C(Nc1cccc([N+](=O)[O-])c1)c1ccccc1NC(=O)C1CCCCC1`, “inactive”.
With `O=C(Nc1ccccc1C(=O)Nc1cccc(C(F)(F)F)c1)c1ccccc1Cl` the figure was 11.8 µM (active).
